Laboratory results as given in PubChem BioAssay (EPA / NIEHS).
Active and inactive are the calls of the source. Rule for the calls: active = hit-call score of the fitted dose curve at least 0.9, where 1 is the maximum; inactive = score below 0.9.

Tests used:
Conditions in all cases: mRNA level, 48 h; actives raise or lower the signal
[1] = read-out: Insulin-like growth factor-binding protein 1 (IGFBP1), IGFBP1 (gene 3484); assay: LTEA_HepaRG_IGFBP1: Life Technologies and Expression Analysis (LTEA) Assay for Insulin-like growth factor-binding protein 1 (IGFBP1) using HepaRG (AID 2283508)
Procedure, shortened: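 Thawed HepaRG cells are plated for 48 h, switched to serum-free induction medium, then dosed in duplicate for another 48 h (100 uM top, half-log steps). Lysates in RLT go to qRT-PCR, and gain or loss of signal is fitted relative to vehicle.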

[2] = read-out: Interleukin 6 (IL6), IL6 (gene 3569); assay: LTEA_HepaRG_IL6: Life Technologies and Expression Analysis (LTEA) Assay for Interleukin 6 (IL6) using HepaRG (AID 2283509)
Procedure, shortened: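 HepaRG cells exposed in duplicate for 48 h to eight half-log concentrations, top 100 uM, in 0.5% DMSO serum-free induction medium. mRNA measured by qRT-PCR, normalized to ACTB, GAPDH and POLR2A. Bidirectional fit versus DMSO.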

[3] = read-out: Interleukin 6 Receptor (IL6R), IL6R (gene 3570); assay: LTEA_HepaRG_IL6R: Life Technologies and Expression Analysis (LTEA) Assay for Interleukin 6 Receptor (IL6R) using HepaRG (AID 2283510);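 for AC50: TaqMan qRT-PCR signal normalized to ACTB GAPDH and POLR2A housekeeping genes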
Procedure, shortened: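 Differentiated HepaRG cells, plated 48 h, then exposed in duplicate for 48 h in serum-free induction medium to 8 half-log concentrations (top 100 uM, 0.5% DMSO). IL6R mRNA measured by TaqMan qRT-PCR, normalized to ACTB/GAPDH/POLR2A; bidirectional fit vs DMSO.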

[4] = read-out: Potassium channel subfamily K member 1 (KCNK1), KCNK1 (gene 3775); assay: LTEA_HepaRG_KCNK1: Life Technologies and Expression Analysis (LTEA) Assay for Potassium channel subfamily K member 1 (KCNK1) using HepaRG (AID 2283511)
Procedure, shortened: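 Differentiated HepaRG cells, 48 h exposure in serum-free induction medium with 0.5% DMSO; 8 concentrations, half-log from 100 uM, duplicate. KCNK1 mRNA by qRT-PCR, normalized to ACTB, GAPDH, POLR2A; bidirectional fit vs DMSO.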

[5] = read-out: Keratin 19 (KRT19), KRT19 (gene 3880); assay: LTEA_HepaRG_KRT19: Life Technologies and Expression Analysis (LTEA) Assay for Keratin 19 (KRT19) using HepaRG (AID 2283512)
Procedure, shortened: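 KRT19 transcript levels, measured by Fluidigm qRT-PCR against three housekeeping genes, are fitted for gain or loss of signal relative to DMSO. Human HepaRG cells receive test chemicals (top 100 uM, half-log steps, 0.5% DMSO) for 48 hours.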

[6] = read-out: JUN Transcription Factor, JUN (gene 3725); assay: LTEA_HepaRG_JUN: Life Technologies and Expression Analysis (LTEA) Assay for JUN Transcription Factor using HepaRG (AID 2283513)
Procedure, shortened: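 HepaRG cells, 48 h post-plating, exposed 48 h in serum-free induction medium to 8-point half-log series (top 100 uM, 0.5% DMSO), duplicate; mRNA by qRT-PCR (TaqMan, Fluidigm), normalized to ACTB/GAPDH/POLR2A; bidirectional fit vs DMSO.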

[7] = read-out: Lipase C (LIPC), LIPC (gene 3990); assay: LTEA_HepaRG_LIPC: Life Technologies and Expression Analysis (LTEA) Assay for Lipase C (LIPC) using HepaRG (AID 2283514)
Procedure, shortened: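 HepaRG cells, 48 h after plating, treated in duplicate for 48 h in serum-free induction medium over 8 half-log concentrations from 100 uM, 0.5% DMSO. LIPC mRNA by TaqMan qRT-PCR normalized to ACTB/GAPDH/POLR2A; bidirectional fit versus DMSO.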

[8] = read-out: Lipoprotein lipase (LPL), LPL (gene 4023); assay: LTEA_HepaRG_LPL: Life Technologies and Expression Analysis (LTEA) Assay for Lipoprotein lipase (LPL) using HepaRG (AID 2283515)
Procedure, shortened: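 Differentiated HepaRG cells, plated 48 h, then exposed 48 h in serum-free induction medium to 8 concentrations (top 100 uM, half-log steps) in 0.5% DMSO, duplicate. LPL mRNA measured by qRT-PCR, normalized to ACTB, GAPDH and POLR2A.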

[9] = read-out: MicroRNA 122 (MIR122), gene 406906; assay: LTEA_HepaRG_MIR122: Life Technologies and Expression Analysis (LTEA) Assay for MicroRNA 122 (MIR122) using HepaRG (AID 2283516); note: the transcript read is the microRNA miR-122
Procedure, shortened: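 Differentiated human HepaRG cells in serum-free induction medium exposed 48 h to 8 half-log concentrations from 100 uM in 0.5% DMSO, duplicate. MIR122 quantified by Fluidigm TaqMan qRT-PCR, normalised to ACTB, GAPDH, POLR2A; fold change fitted bidirectionally versus DMSO.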

[10] = read-out: matrix metalloproteinase-10 (MMP10), MMP10 (gene 4319); assay: LTEA_HepaRG_MMP10: Life Technologies and Expression Analysis (LTEA) Assay for matrix metalloproteinase-10 (MMP10) using HepaRG (AID 2283517)
Procedure, shortened: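 Differentiated HepaRG cells in serum-free induction medium exposed 48 h in duplicate to 8-point half-log series up to 100 uM in 0.5% DMSO. mRNA quantified by qRT-PCR, normalised to ACTB, GAPDH, POLR2A; bidirectional fit versus DMSO.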

MYC, MYC (gene 4609) = assay: LTEA_HepaRG_MYC: Life Technologies and Expression Analysis (LTEA) Assay for MYC using HepaRG (AID 2283518)
Procedure, shortened: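 HepaRG, ~100,000 cells/well, collagen I; 48 h plating; serum-free induction medium; 48 h dosing, duplicate, 100 uM top, half-log, 0.5% DMSO; total RNA → qRT-PCR MYC; gain/loss fit vs DMSO.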

[11] = read-out: Paternally Expressed 10 (PEG10), PEG10 (gene 23089); assay: LTEA_HepaRG_PEG10: Life Technologies and Expression Analysis (LTEA) Assay for Paternally Expressed 10 (PEG10) using HepaRG (AID 2283520)
Procedure, shortened: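 Differentiated HepaRG cells exposed 48 h in serum-free induction medium to eight half-log concentrations topping at 100 uM, 0.5% DMSO, in duplicate. PEG10 mRNA quantified by TaqMan qRT-PCR, normalized to ACTB, GAPDH and POLR2A; bidirectional fit versus DMSO.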

[12] = read-out: Protein phosphatase 2A (PPP2R4), PTPA (gene 5524); assay: LTEA_HepaRG_PPP2R4: Life Technologies and Expression Analysis (LTEA) Assay for Protein phosphatase 2A (PPP2R4) using HepaRG (AID 2283522)
Procedure, shortened: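 Differentiated human HepaRG cells in serum-free induction medium were exposed 48 h to 8 concentrations (top 100 µM, half-log steps, duplicate) in 0.5% DMSO. PPP2R4 mRNA was measured by TaqMan qRT-PCR, normalised to ACTB, GAPDH and POLR2A, and fitted bidirectionally versus DMSO.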

[13] = read-out: Phosphatase and tensin (PTEN), PTEN (gene 5728); assay: LTEA_HepaRG_PTEN: Life Technologies and Expression Analysis (LTEA) Assay for Phosphatase and tensin (PTEN) using HepaRG (AID 2283523)
Procedure, shortened: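 HepaRG cells, 48 h after plating, exposed in duplicate for 48 h in serum-free induction medium to 8 half-log concentrations up to 100 uM (0.5% DMSO). PTEN mRNA by qRT-PCR, normalized to ACTB, GAPDH, POLR2A; bidirectional fit versus DMSO.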

[14] = read-out: solute carrier (SLC22A1), SLC22A1 (gene 6580); assay: LTEA_HepaRG_SLC22A1: Life Technologies and Expression Analysis (LTEA) Assay for solute carrier (SLC22A1) using HepaRG (AID 2283524)
Procedure, shortened: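 Differentiated human HepaRG cells in serum-free induction medium, exposed 48 h in duplicate to 8-point half-log series from 100 µM top in 0.5% DMSO. SLC22A1 mRNA by TaqMan qRT-PCR normalized to ACTB, GAPDH, POLR2A; bidirectional fit versus DMSO.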

[15] = read-out: Pyruvate Dehydrogenase Kinase 4 (PDK4), PDK4 (gene 5166); assay: LTEA_HepaRG_PDK4: Life Technologies and Expression Analysis (LTEA) Assay for Pyruvate Dehydrogenase Kinase 4 (PDK4) using HepaRG (AID 2283525)
Procedure, shortened: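 HepaRG cells plated 48 h, then switched to serum-free induction medium and exposed in duplicate for 48 h to 8 half-log concentrations from 100 uM in 0.5% DMSO. PDK4 mRNA measured by qRT-PCR, normalized to ACTB, GAPDH and POLR2A; bidirectional fit versus DMSO.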

[16] = read-out: NAD(P)H dehydrogenase [quinone] 1 (NQO1), NQO1 (gene 1728); assay: LTEA_HepaRG_NQO1: Life Technologies and Expression Analysis (LTEA) Assay for NAD(P)H dehydrogenase [quinone] 1 (NQO1) using HepaRG (AID 2283526)
Procedure, shortened: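 Differentiated human HepaRG cells in serum-free induction medium, dosed in duplicate for 48 h at 8 half-log concentrations up to 100 uM in 0.5% DMSO. NQO1 mRNA by qRT-PCR normalized to ACTB, GAPDH, POLR2A; bidirectional fit versus DMSO baseline.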

[17] = read-out: Nuclear factor erythroid 2-related factor 2 (Homo sapiens) (UniProt Q16236); assay: LTEA_HepaRG_NFE2L2: Life Technologies and Expression Analysis (LTEA) Assay for Nuclear factor erythroid 2-related factor 2 (NFE2L2) Transcription Factor using HepaRG (AID 2283527)
Procedure, shortened: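 Differentiated human HepaRG cells, serum-free induction medium, exposed 48 h in duplicate to eight half-log concentrations up to 100 uM in 0.5% DMSO. NFE2L2 mRNA by Fluidigm TaqMan qRT-PCR, normalised to ACTB, GAPDH, POLR2A; bidirectional change versus DMSO.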

Measured: AC50

Nuclear factor erythroid 2-related factor 2 (Homo sapiens), sequence (Q16236 whole entry, looked up): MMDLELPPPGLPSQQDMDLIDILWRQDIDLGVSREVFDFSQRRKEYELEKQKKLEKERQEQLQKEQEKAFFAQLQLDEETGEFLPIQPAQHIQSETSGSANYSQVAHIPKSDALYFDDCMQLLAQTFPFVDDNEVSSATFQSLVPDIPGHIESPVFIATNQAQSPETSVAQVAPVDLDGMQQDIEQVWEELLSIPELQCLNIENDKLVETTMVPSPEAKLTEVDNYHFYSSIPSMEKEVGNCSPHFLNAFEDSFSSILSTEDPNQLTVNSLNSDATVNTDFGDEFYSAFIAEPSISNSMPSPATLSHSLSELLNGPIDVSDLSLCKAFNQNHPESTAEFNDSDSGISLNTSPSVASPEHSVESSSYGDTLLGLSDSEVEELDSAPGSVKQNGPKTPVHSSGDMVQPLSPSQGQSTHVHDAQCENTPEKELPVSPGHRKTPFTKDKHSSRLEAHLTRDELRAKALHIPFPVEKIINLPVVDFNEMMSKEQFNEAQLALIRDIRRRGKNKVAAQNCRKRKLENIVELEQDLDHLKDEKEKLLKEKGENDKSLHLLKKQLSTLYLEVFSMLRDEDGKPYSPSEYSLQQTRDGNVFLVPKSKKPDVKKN

OC1CCC(C2CCCCC2)CC1 (stereo unspecified)
inactive: all assays above

O=C(O)c1ccccc1C(c1ccc(O)cc1)c1ccc(O)cc1
inactive: all assays above

CCc1ccc(CCOc2ccc(CC3SC(=O)NC3=O)cc2)nc1 (stereo unspecified)
active: [1] 82 µM | [2] 88.8 µM | [3] 63.5 µM | [5] 31.3 µM | [7] 82 µM | [8] 9.92 µM | [9] 72.7 µM | [10] 86.3 µM | MYC, MYC (gene 4609) 80.8 µM | [11] 14.2 µM | [12] 50 µM | [14] 66.6 µM | [15] 11.6 µM | [17] 50 µM
inactive: [4] | [6] | [13] | [16]

CCCCCCC(=O)O
inactive: all assays above

Cc1cc(C)c(O)c(C)c1
inactive: all assays above

CCN(CC)CCNc1ccc(CNC=O)c2sc3ccc(OC)cc3c(=O)c12
active: [1] 94.1 µM | [2] 76.8 µM | [3] 22 µM | [4] 75.2 µM | [5] 12.7 µM | [6] 79 µM | [8] 81.8 µM | [9] 27.5 µM | [10] 78.5 µM | [11] 62 µM | [12] 50 µM | [13] 50 µM | [14] 13.9 µM | [15] 44.3 µM | [17] 87 µM
inactive: [7] | MYC, MYC (gene 4609) | [16]

c1ccc2c(c1)Cc1ccccc1-2
inactive: all assays above

CC(O)CO (stereo unspecified)
inactive: all assays above

CC[C@H](c1ccc(O)cc1)[C@@H](CC)c1ccc(O)cc1
inactive: [4] | [7] | [9] | [10] | MYC, MYC (gene 4609) | [11] | [13]
active: [1] 68.1 µM | [2] 77.3 µM | [3] 73.8 µM | [5] 90.8 µM | [6] 96.5 µM | [8] 75.7 µM | [12] 82.8 µM | [14] 71.4 µM | [15] 80.4 µM | [16] 81.8 µM | [17] 78.8 µM

Oc1cc2ccccc2c2ccccc12
active: [5] 27.1 µM | [8] 50 µM | [11] 50 µM | [14] 50 µM
inactive: all other assays above

CCCOC(=O)c1ccc(O)cc1
not listed: [11]
inactive: all other assays above

CN1CCN(c2ccccc2/C=C2\SCCN(c3ccc(Cl)c(Cl)c3)C2=O)CC1
inactive: [7] | MYC, MYC (gene 4609) | [12] | [13] | [15]
active: [1] 60.9 µM | [2] 92.2 µM | [3] 50 µM | [4] 59.5 µM | [5] 12.4 µM | [6] 75.5 µM | [8] 84.9 µM | [9] 94.1 µM | [10] 93.9 µM | [11] 14 µM | [14] 93.8 µM | [16] 81.3 µM | [17] 79.5 µM

OCCC(F)(F)C(F)(F)C(F)(F)C(F)(F)C(F)(F)C(F)(F)C(F)(F)C(F)(F)F
inactive: all assays above

CCCCCCCCC(=O)O
inactive: all assays above
